Results as given in publication PMC5540273 (PLoS ONE, 2017).

Tests used:
Settings in all cases: concentration: 1 μM, replicates: in singlicate; n = 1
MEK5 = tested on: T1, MEK5
T1 construct: gene MAP2K5

MEK6 = tested on: T2, MEK6
T2 construct: gene MAP2K6

MELK = tested on: MELK
MERTK = tested on: MERTK
MET = tested on: MET
MINK = tested on: T3, MINK
T3 construct: gene MINK1

MKK7 = tested on: MKK7
MKNK1 = tested on: MKNK1
MKNK2 = tested on: MKNK2
MLCK = tested on: T4, MLCK
T4 construct: gene MYLK3
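Also: KINOMEscan kinase panel screen.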

| Structure (SMILES) | %Inh (MEK5) [%] | %Inh (MEK6) [%] | %Inh (MELK) [%] | %Inh (MERTK) [%] | %Inh (MET) [%] | %Inh (MINK) [%] | %Inh (MKK7) [%] | %Inh (MKNK1) [%] | %Inh (MKNK2) [%] | %Inh (MLCK) [%] |
| --- | --- | --- | --- | --- | --- | --- | --- | --- | --- | --- |
| Cl.Cl.NC(CNC(=O)c1cc(Br)c(-c2ccnc3[nH]ccc23)s1)c1ccccc1 (stereo not drawn) [GSK1322949] | 59 | 0 | 74 | 58 | 22 | 69 | 0 | 68 | 99.9 | 70 |
| Cn1cc(-c2cnc(N)c3c(-c4ccc5c(c4)CCN5C(=O)Cc4ccccc4)csc23)cn1 [GSK2593074] | 99.8 | 7 | 0 | 90 | 79 | 16 | 0 | 0 | 0 | 0 |
| Cc1cc(-c2c(-c3ccc(F)cc3)ncn2CCCN2CCOCC2)nc(N)n1 [SB-222517] | 26 | 29 | 0 | 0 | 0 | 15 | 0 | 0 | 0 | 0 |
| CN(c1ccc(NC(=O)Nc2cccc(Cl)c2)cc1)c1ccnc(N)n1.Cl [GW830707] | 48 | 0 | 11 | 0 | 1 | 0 | 17 | 52 | 95.6 | 10 |
| CN1CCN(Cc2ccc(NC(=O)Nc3ccc(N(C)c4ccnc(Nc5ccc(CS(C)(=O)=O)cc5)n4)cc3)cc2)CC1.Cl [GW827654] | 99.1 | 0 | 32 | 72 | 67 | 95.6 | 0 | 96.7 | 100 | 26 |
| Cc1ccc(Nc2ccnc(Nc3ccc(C)c(F)c3)n2)cc1O.Cl [GW582868] | 92.8 | 0 | 0 | 38 | 0 | 0 | 0 | 0 | 7 | 24 |
| CCn1cnc2c(NCc3ccccc3)ncnc21 [SKF-96418] | 38 | 9 | 0 | 0 | 0 | 12 | 17 | 0 | 0 | 0 |
| Nc1cccc(-c2ccc3c(N)n[nH]c3c2)c1 [GSK2193613] | 64 | 0 | 0 | 0 | 6 | 73 | 0 | 2 | 64 | 95.4 |
| CN(C)c1ncnc2nc[nH]c12 [SKF-31736] | 51 | 0 | 0 | 10 | 0 | 2 | 20 | 0 | 0 | 0 |
| CC(=O)Nc1cn2nc(Oc3cccc(NC(=O)c4cccc(C(F)(F)F)c4)c3)ccc2n1 | 93.3 | 5 | 20 | 73 | 16 | 22 | 0 | 0 | 0 | 0 |
| COc1cccc2c(-c3ccncc3)c(-c3ccc(F)cc3)nn12 [GW468513] | 33 | 0 | 0 | 0 | 84 | 78 | 0 | 22 | 0 | 6 |
| O=C(Nc1n[nH]c2nc(-c3ccccc3)ccc12)C1CC1 [SB-708999] | 76 | 0 | 13 | 27 | 0 | 71 | 31 | 30 | 1 | 62 |
| COc1cccc(C2=C(Nc3cccc(O)c3)C(=O)NC2=O)c1 [SB-390771] | 71 | 2 | 27 | 18 | 21 | 18 | 20 | 11 | 5 | 0 |
| Cc1ccc(-c2ccc3occ(-c4ccc(S(C)=O)cc4)c3c2)nn1 (stereo not drawn) | 0 | 0 | 0 | 0 | 0 | 0 | 0 | 0 | 0 | 5 |
| CN(c1ccc(NC(=O)N2CCN(CCCN3CCOCC3)CC2)cc1)c1ccnc(Nc2ccc(CS(C)(=O)=O)cc2)n1.Cl [GW830899] | 80 | 0 | 0 | 0 | 67 | 0 | 0 | 33 | 0 | 0 |
| N#CC1(c2cccc(C(=O)Nc3cccc(Oc4ccc5nc(NC(=O)C6CC6)sc5n4)c3)c2)CC1 | 99.1 | 18 | 1 | 80 | 2 | 54 | 0 | 40 | 0 | 36 |
| COc1cccc(-c2nc(-c3ccccc3)[nH]c2-c2ccncc2)c1 [SB-610250] | 26 | 100 | 14 | 9 | 0 | 10 | 0 | 22 | 5 | 0 |

| Structure (SMILES) | %Inh (MEK5) [%] | %Inh (MEK6) [%] | %Inh (MELK) [%] | %Inh (MERTK) [%] | %Inh (MET) [%] | %Inh (MINK) [%] | %Inh (MKK7) [%] | %Inh (MKNK1) [%] | %Inh (MKNK2) [%] | %Inh (MLCK) [%] |
| --- | --- | --- | --- | --- | --- | --- | --- | --- | --- | --- |
| CCOc1nccc(-c2c(-c3ccc(F)cc3)ncn2C2CCNCC2)n1 [SB-249175] | 26 | 18 | 0 | 18 | 0 | 49 | 7 | 57 | 46 | 2 |
| CCNc1nccc(-c2c(-c3ccc(F)cc3)ncn2C2CCN(C)CC2)n1 | 19 | 15 | 11 | 25 | 0 | 30 | 0 | 0 | 0 | 0 |
| COc1ccc(NC(=O)c2ccoc2)cc1-c1ccc(C(=O)NCC2CC2)cc1 [GW810437] | 41 | 16 | 29 | 0 | 0 | 7 | 0 | 0 | 13 | 0 |
| Cc1ccccc1CC(=O)N1CCc2cc(-c3cn(C)c4ncnc(N)c34)ccc21 [GSK2603346] | 99.9 | 73 | 7 | 46 | 70 | 0 | 0 | 7 | 55 | 6 |
| COc1ccc(C)c(Nc2ccnc(Nc3ccc(-c4cnc[nH]4)cc3)n2)c1.Cl [GW784041] | 99.7 | 0 | 34 | 7 | 15 | 44 | 0 | 8 | 0 | 0 |
| COc1ccc(C2=C(Nc3cccc(O)c3)C(=O)NC2=O)cc1 [SB-390766] | 17 | 0 | 99.4 | 28 | 0 | 0 | 73 | 93.5 | 17 | 2 |
| CN(C)CCNS(=O)(=O)c1ccc(-c2ccnc3[nH]ccc23)cc1 [GSK977620] | 71 | 100 | 92.6 | 72 | 0 | 4 | 6 | 0 | 77 | 18 |
| COc1cccc(NC(=O)NCCNc2ccnc(Nc3ccc(F)cc3)n2)c1 [GSK1379879] | 40 | 0 | 0 | 0 | 0 | 2 | 30 | 12 | 7 | 0 |
| O=C(Nc1n[nH]c2nc(-c3ccccc3O)ccc12)C1CC1 [SB-711880] | 63 | 0 | 0 | 27 | 0 | 74 | 0 | 0 | 38 | 57 |
| Cl.Cl.NCC(NC(=O)c1cc(-c2cccnc2)c(-c2ccnc3[nH]ccc23)s1)c1ccccc1 (stereo not drawn) [GSK1323434] | 59 | 0 | 20 | 13 | 0 | 80 | 0 | 0 | 56 | 51 |
| Nc1ncc(-c2cn[nH]c2)c2scc(-c3ccc4c(c3)CCN4C(=O)Cc3ccccc3)c12 [GSK2593067] | 99.9 | 0 | 32 | 73 | 77 | 33 | 34 | 0 | 11 | 6 |
| Nc1ncnc2scc(-c3ccc(NC(=O)Cc4cc(F)ccc4F)cc3)c12.O=C(O)C(F)(F)F [SB-731254-M] | 99.7 | 11 | 4 | 14 | 0 | 35 | 0 | 0 | 47 | 60 |
| CN(c1ccc(F)c(NC(=O)c2cccc(OC(C)(C)C#N)c2Cl)c1)c1ccc2nc(NC(=O)C3CC3)sc2n1 | 99.8 | 0 | 0 | 30 | 24 | 54 | 39 | 0 | 22 | 0 |
| O=C(Nc1n[nH]c2nc(-c3cccc(O)c3)ccc12)C1CC1 [SB-711805] | 95.9 | 0 | 3 | 47 | 0 | 51 | 0 | 0 | 26 | 94.5 |
| Fc1cc(Cl)ccc1Nc1ccnc2cc(-c3ccc(CN4CCSCC4)o3)ccc12 [GW560106] | 99.8 | 0 | 0 | 40 | 28 | 63 | 0 | 1 | 45 | 5 |
| Cc1ccc(O)cc1Nc1ccnc2ccc(C(C)(C)C)cc12 [GW856805] | 86 | 25 | 8 | 46 | 0 | 10 | 40 | 0 | 30 | 4 |
